# Measurements reported in ChEMBL document CHEMBL3988442, “University of Dundee, Small-Polar-MMV Screening Library” (2021).
# Among all 66,000 compounds or so, about 960 (1.5%) showed an effect of 50% or more. The sample holds strong results, similar compounds and a random draw of the others, so the mix is not that of the screen.
# Test system: Trypanosoma brucei
# Test: Trypanosoma brucei 72 hour study
# Format: functional, organism-based
# Design: scale not given: in the data most compounds retested in dose-response had high values
structure (smiles),measurement,setting,value
CN1CC(=O)N(c2ccsc2)CC12CCN(C(=O)CC1CCCC1)C2.O=C(O)C(F)(F)F (stereo not drawn),Percent Effect,"30 µM, 30.03 µM",8.203%
O=C(C[C@@H]1COC[C@H]2CN(C3CCCC3)C[C@@H]12)NCc1cccnc1.O=C(O)C(F)(F)F.O=C(O)C(F)(F)F,Percent Effect,"30.3 µM, […]",5.505%
Cc1noc(CN2CCC(Cc3ccc(F)cc3)CC2)n1,Percent Effect,"30.3 µM, […]",-2.984%
CN(C)C(=O)N1C[C@@H]2CC[C@H](C1)N(Cc1nnc(C3CC3)o1)C2,Percent Effect,"30 µM, 30.03 µM",-29.28%
Cc1cnccc1-c1cc(NCCO)nc2[nH]ccc12,Percent Effect,"30 µM, 30.03 µM",-32%
CCCNCc1ccc(-c2cc(N)nc3[nH]ccc23)cc1,Percent Effect,"30.3 µM, […]",58.31%
Nc1cc(-c2cc(O)cc(C(=O)O)c2)c2cc[nH]c2n1,Percent Effect,"30 µM, 30.03 µM",-9.984%
CCCNCc1ccc(-c2ccnc3[nH]ccc23)cc1,Percent Effect,"30.3 µM, […]",63.66%
CNc1cc(-c2ccc(COCCN)cc2)c2cc[nH]c2n1,Percent Effect,"30 µM, 30.03 µM",-16.28%
CCNCCOc1ccc(-c2cc(N)nc3[nH]ccc23)cc1,Percent Effect,"30.3 µM, […]",21.45%
CC(C)N1CCC(c2nc3ccc(-c4ccnn4C)cn3n2)CC1.O=C(O)C(F)(F)F,Percent Effect,"30.3 µM, […]",-11.51%
O=C(CC1CCCC1)N1CCC2(CCN2Cc2ccc(F)cc2)C1.O=C(O)C(F)(F)F (stereo not drawn),Percent Effect,"30.3 µM, […]",-0.9298%
CCc1nnc(CN(C)CC2CCCCC2)o1,Percent Effect,"30 µM, 30.03 µM",-20.72%
Cc1ncnc2c1CCN(C(=O)c1cnccn1)CC2,Percent Effect,"30.3 µM, […]",17.88%
Cc1cnc(C(=O)N2CCc3ncnc(C)c3CC2)cn1,Percent Effect,"30 µM, 30.03 µM",54.93%
Cc1ccc(C(=O)N2CCc3ncnc(C)c3CC2)cn1,Percent Effect,"30 µM, 30.03 µM",1.33%
CCNC(=O)N(C)C1CCN(Cc2ncc(C)c(OC)c2C)CC1,Percent Effect,10 µM,-34.27%
Cc1cc(C(=O)N2CCC3(CC2)CC(c2cccnc2)C(=O)N3)no1.O=C(O)C(F)(F)F (stereo not drawn),Percent Effect,"30 µM, 30.03 µM",-44.38%
COc1ccc(CCN2CC(NCc3ncc[nH]3)CC2=O)cc1 (stereo not drawn),Percent Effect,"30 µM, 30.03 µM",64.92%
O=C1CC(NCc2ccccn2)CN1CCc1ccc(F)cc1 (stereo not drawn),Percent Effect,"30 µM, 30.03 µM",2.338%
Cc1nc[nH]c1CNC1CC(=O)N(CCc2cccc(Cl)c2)C1 (stereo not drawn),Percent Effect,"30 µM, 30.03 µM",-48.22%
Cc1ncc(CNC2CC(=O)N(CCc3ccc(F)cc3)C2)n1C (stereo not drawn),Percent Effect,"30 µM, 30.03 µM",23.38%
O=C1CC(NCc2ccncc2)CN1CCc1cccc(Cl)c1 (stereo not drawn),Percent Effect,"30 µM, 30.03 µM",-25.97%
O=C1CC(NCc2ncc[nH]2)CN1CCc1cccc(Cl)c1 (stereo not drawn),Percent Effect,"30 µM, 30.03 µM",84.65%
CCN1CCN(C(C)CNC(=O)Nc2nc3ccccc3s2)CC1 (stereo not drawn),Percent Effect,"30.3 µM, […]",21.11%
Fc1ccc(CN2CCc3ncnc(C4CC4)c3CC2)cc1.O=C(O)C(F)(F)F,Percent Effect,"30 µM, 30.03 µM",-12.14%
Cc1ccc(O)c(-c2cc(NCCO)nc3[nH]ccc23)c1,Percent Effect,"30 µM, 30.03 µM",-9.914%
CC(=O)N1[C@H](CN(C)C)C[C@@H]2CN(C(=O)c3occc3C)CC[C@@H]21.O=C(O)C(F)(F)F,Percent Effect,"30.3 µM, […]",-4.239%
O=C(O)C(F)(F)F.O=S(=O)(C1CC1)N1CCO[C@H]2[C@@H](Oc3ncccc3F)CC[C@@H]21,Percent Effect,"30.3 µM, […]",-15.89%
CC(C)c1cn(CC(=O)NC2CC(=O)N(CCc3ccccc3)C2)nn1 (stereo not drawn),Percent Effect,"30.3 µM, […]",-9.844%
CCN(Cc1noc(CC(C)C)n1)Cc1ccccc1C,Percent Effect,"30.3 µM, […]",13.68%
CCN(Cc1noc(CC(C)C)n1)Cc1ccccc1C(=O)O,Percent Effect,"30.3 µM, […]",12.17%
CCN(Cc1noc(CC(C)C)n1)Cc1ccccc1Cl,Percent Effect,"30.3 µM, […]",100%
COc1cccc(CN2CCCC(c3nn(C)c4nccnc34)C2)c1.Cl (stereo not drawn),Percent Effect,"30.3 µM, […]",-9.344%
Cc1cnc(CN2C[C@H]3C[C@H](Oc4ccccc4)C[C@H]3C2)cn1,Percent Effect,"30.3 µM, […]",-12.87%
Cc1nc(COCc2cnc3n2CCN(C2CCC2)C3C)cs1.O=C(O)C(F)(F)F (stereo not drawn),Percent Effect,"30 µM, 30.03 µM",-3.887%
Cc1nc(COCc2cnc3n2CCN(C)C3C)cs1.O=C(O)C(F)(F)F (stereo not drawn),Percent Effect,"30.3 µM, […]",14.84%
Cc1nc(COCc2cnc3n2CCN(CC2CCC2)C3C)cs1.O=C(O)C(F)(F)F (stereo not drawn),Percent Effect,"30 µM, 30.03 µM",77.97%
O=C(NCc1ccco1)[C@H]1C[C@@H]2CCN(c3cccc(F)c3)C[C@H]2O1.O=C(O)C(F)(F)F,Percent Effect,"30.3 µM, […]",0.588%
COCc1ncn(Cc2nc(-c3ccc(OC)cc3F)oc2C)n1,Percent Effect,"30.3 µM, […]",-22.44%
COc1ccc(-c2nc(CN3CCCC(OC)C3)c(C)o2)c(F)c1 (stereo not drawn),Percent Effect,"30.3 µM, […]",99.32%
CCCOC1CCCN(Cc2nc(-c3ccc(F)cc3F)oc2C)C1 (stereo not drawn),Percent Effect,"30.3 µM, […]",19.33%
Cc1nnc(CN2C[C@H]3CC[C@@H]2CN(C2Cc4ccccc4C2)C3)o1,Percent Effect,"30 µM, 30.03 µM",19.71%
COCC1N(C(=O)c2ccco2)[C@H]2CC[C@]1(O)CC2 (stereo partly drawn),Percent Effect,"30.3 µM, […]",-31.26%
O=C(NCC1CC1)[C@H]1C[C@@H]2CN(S(=O)(=O)Cc3ccccc3)C[C@H]1O2,Percent Effect,"30 µM, 30.03 µM",-18.74%
O=C(NCC(F)(F)F)NC1CCCc2c1cnn2CCO (stereo not drawn),Percent Effect,"30 µM, 30.03 µM",3.56%
O=C(NC1CCCCC1)NC1CCCc2c1cnn2CCO (stereo not drawn),Percent Effect,"30 µM, 30.03 µM",61.21%
O=C(NCC1CCCCC1)NC1CCCc2c1cnn2CCO (stereo not drawn),Percent Effect,"30 µM, 30.03 µM",-28.76%
